The source of these data is PubChem BioAssay.

“And” between values parts separate entries of the source, which are not always exact repeats. Identical values can stand only once. For some of these results: Measured potencies and affinities stand elsewhere. The source made the active and inactive calls. Cut-off read from the data, not from the text of the source, unless noted: active = parasite load remaining mostly below about 12% (no sharp cut-off); inactive = mostly above about 10%.

Experiment [1] is described as follows: polyglutamine-triggered caspase-3 activation inhibitors, cell-based (AID 1583). As to conditions: polyglutamine-induced caspase-3 activation, cell assay; stronger effect = higher value;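 tested at 10 µM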.
Experiment [2] is described as follows: suppressors of polyQ aggregation in yeast, 75Q-TubU reporter (AID 1593). As to conditions: Yeast 75Q polyglutamine aggregation reporter.
Experiment [3] can be described thus: rescue of polyQ-huntingtin neuronal dysfunction in worms, whole organism, C. elegans mechanosensory neurons, N-terminal huntingtin (AID 1599). As to conditions: touch response, stronger effect = higher value.
Experiment [4] in a line: inhibitors of mitochondrial cytochrome c release, biochemical, purified mitochondria (AID 1603).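 Note: mouse liver mitochondria challenged with calcium chloride; signal normalized to the plate average as 100%.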 As to conditions: stronger effect = lower value.
Experiment [5] can be described thus: inhibitors of polyQ protein aggregation (AID 1604). As to conditions: polyglutamine-induced protein aggregation inhibition assay; stronger effect = higher value; tested at 2.5 µM.
Experiment [6] in a line: enhancers of glutamate uptake in motor neurons, MN-1 cell line (AID 1612).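 Note: tested at 1 µM final; 0% = mean of DMSO vehicle wells on each plate; positive means more glutamate uptake than control and negative means less.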 As to conditions: MN-1 motor neuron cells, stronger effect = higher value.
Experiment [7] is described as follows: reducers of polyQ inclusions in PC12 cells, cell-based, NGF-treated PC12, GFPQ80 (AID 1614).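 Note: lower means fewer inclusions and 0 means no inclusions at all.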 As to conditions: PC12 NGF-treated GFP-polyQ80 inclusion reduction.
A short description of experiment [8]: suppressors of polyglutamine aggregation in yeast, 75Q-TubH (AID 1616). As to conditions: S. cerevisiae 75Q-TubH polyglutamine aggregation suppression; stronger effect = higher value.
Experiment [9] in a line: liver-stage malaria parasite growth inhibition, primary screen, cell-based, HepG2, luciferase luminescence, HepG2 viability (AID 624349).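 Note: 100% = mean of DMSO negative control wells on the same plate.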 As to conditions: P. berghei liver stage in HepG2, luciferase luminescence, concentration not given here; parasite load remaining: stronger effect = lower value; viability: measured here: HepG2 viability without parasites.
The nature of experiment [10]: differential killing of epithelial or mesenchymal cells, primary screen, imaging, PC-3E GFP, TEM4-18 mCherry, co-culture (AID 1345086;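 active = compounds killing one labelled cell type while sparing the other, by normalised counts and ratio limits, not self-fluorescent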;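 for all read-outs here: cells exposed to compound for 72 h before imaging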;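 for red/green cell ratio (normalised): normalised mesenchymal count divided by normalised epithelial count so high means epithelial killing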). As to conditions: imaging cell counts, at 1 µM; for red/green cell ratio (normalised): actives lie on both sides, counts scaled to control wells, 1 = unselective.
Experiment [11] in a line: sensitizers of A549 cells to miR-34 induction, primary screen, imaging, A549 dox-inducible miR-34, nuclei and caspase counts (AID 1347080;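 active = compounds whose cell count with miR-34 switched on is under 0.7 times the count with it off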). As to conditions: A549 miR-34 inducible, Hoechst nuclei count, 48 h.
Setting [12] is: measured here: epithelial PC-3E GFP cell survival.
Setting [13] is: measured here: mesenchymal TEM4-18 mCherry cell survival.
Setting [14] is: stronger effect = lower value, cell number ratio, induced over uninduced.
The mark [15] stands for this setting: measured here: relative caspase fold change +Dox/-Dox.
Where [16] appears, read: measured here: total cells with miR-34 induction, stronger effect = lower value.
The mark [17] stands for this setting: measured here: total cells without miR-34 induction.

For orientation: inhibition means the relative decrease from the control value, in per cent. The viability is a read-out of living cells in per cent, often relative to untreated cells.

In the case of `N[C@@H]1[C@@H](O)[C@H](O)[C@@H](CO)O[C@H]1O`, in experiment [1], the inhibition is -15.7%. Besides, the score in [2] was 0.98. Moreover, the rescue above control in [3] amounted to 5.73. In addition, the cytochrome c release ratio in experiment [4] is 0.85. Moreover, in experiment [5], the inhibition of aggregation stood at 66.7%. In experiment [6], the glutamate uptake change came to 9.21%. In [7], the inclusion score was 2. The molecule also displayed an aggregation suppression score in experiment [8] of 1.04. Further, the parasite load remaining in experiment [9] was 80.5% (inactive) and 72% (inactive). Besides, the viability in experiment [9] is 75.2% and 93.7%. Further, the red/green cell ratio (normalised) in experiment [10] was 1.04 (inactive). In addition, the normalised cell number in experiment [10] (setting [12]) is 1.08; in experiment [10] (setting [13]), 1.12. Also, the values for the fold change in experiment [11] (setting [14]) and in experiment [11] (setting [15]) were 0.914 (inactive) and 0.981, respectively. The cell count worked out at 11500 in [11] (setting [16]) and 12600 in experiment [11] (setting [17]).

On to `Cn1nnnc1SCC1=C(C(=O)O)N2C(=O)C(NC(=O)C(O)c3ccccc3)C2SC1` (stereo not given), for which the inhibition in experiment [1] came to 15.1%. The molecule also yielded a score in experiment [2] of 1.62. In addition, the rescue above control in experiment [3] was -1.89. Also, the cytochrome c release ratio in [4] is 1.02. This molecule also came in with an inhibition of aggregation in [5] of 39.4%. Moreover, in experiment [6], the glutamate uptake change was found to be 14.2%. In addition, in experiment [7], the inclusion score is 2. This molecule also returned an aggregation suppression score in experiment [8] of 1.25. Further, the parasite load remaining in [9] was 39.2% (inactive). In [9], the viability amounted to 86%. Moreover, the red/green cell ratio (normalised) in experiment [10] is 0.9 (inactive). In addition, the normalised cell number was 1.03 in experiment [10] (setting [12]) and 0.93 in experiment [10] (setting [13]). Besides, the fold change in experiment [11] (setting [14]) is 0.886 (inactive); in [11] (setting [15]), 4.15. Also, the values for the cell count in experiment [11] (setting [16]) and in experiment [11] (setting [17]) were 11200 and 12600, respectively.

Take `C[C@H](CCC(=O)O)[C@H]1CCC2C3C(=O)CC4CC(=O)CC[C@]4(C)C3CC(=O)[C@@]21C` (stereo not given in full): the inhibition in experiment [1] worked out at 12.1%. In experiment [2], this molecule returned a score of 1.59. Further, the rescue above control in experiment [3] is -5.38. Besides, in experiment [4], the cytochrome c release ratio was found to be 1.29. In experiment [5], this molecule displayed an inhibition of aggregation of 91.6%. Besides, the glutamate uptake change in experiment [6] amounted to 7.41%. The inclusion score in [7] was determined as 2. The same molecule returned an aggregation suppression score in [8] of 1.06. For the same molecule, the parasite load remaining in experiment [9] was 101% (inactive) and 58% (inactive). The viability in [9] is 69.6% and 86.9%. Further, the red/green cell ratio (normalised) in [10] was 1.22 (inactive). In addition, the normalised cell number in experiment [10] (setting [12]) was found to be 1.21; in experiment [10] (setting [13]) it was 1.47. Besides, the figures for the fold change in experiment [11] (setting [14]) and in experiment [11] (setting [15]) were 0.851 (inactive) and 1.32, respectively. The cell count in experiment [11] (setting [16]) was 10500; in experiment [11] (setting [17]) it was 12400.

In the case of `CO[C@H]1/C=C/O[C@@]2(C)Oc3c(C)c(O)c4c(O)c(c(C=NN5CCN(C)CC5)c(O)c4c3C2=O)NC(=O)/C(C)=C\C=C\C(C)[C@H](O)[C@@H](C)[C@@H](O)[C@@H](C)[C@@H](OC(C)=O)[C@@H]1C` (stereo not given in full), in experiment [1], the inhibition was -10.8%. In [2], this molecule had a score of 1.2. The rescue above control in experiment [3] was 1.38. Further, in experiment [4], the cytochrome c release ratio was found to be 0.69. For the same molecule, the inhibition of aggregation in experiment [5] was 83.1%. Besides, in [6], the glutamate uptake change is -15.2%. This molecule also registered an inclusion score in experiment [7] of 2. The same molecule returned an aggregation suppression score in experiment [8] of 0.812. The parasite load remaining in experiment [9] was 73.9% (inactive) and 34.2% (inactive). Further, in [9], the viability is 73.4% and 91.2%. Moreover, the red/green cell ratio (normalised) in [10] is 1.06 (inactive). The normalised cell number in experiment [10] (setting [12]) turned out to be 0.87; in [10] (setting [13]), 0.91. The fold change is 0.892 (inactive) in experiment [11] (setting [14]) and 3.2 in experiment [11] (setting [15]). The cell count in experiment [11] (setting [16]) is 11300; in [11] (setting [17]), 12700.

In the case of `C#C[C@]1(O)CCC2C3CCC4=CC(=O)CC[C@@H]4C3CC[C@@]21CC` (stereo not given in full), the inhibition in [1] was determined as 13.1%. The molecule further showed a score in experiment [2] of 1.25. Also, in experiment [3], the rescue above control came out at 7. The cytochrome c release ratio in experiment [4] stood at 0.87. In [5], this molecule registered an inhibition of aggregation of 11.1%. Also, the glutamate uptake change in experiment [6] was -5.94%. In experiment [7], this molecule returned an inclusion score of 2. Further, the aggregation suppression score in experiment [8] was 1.03. Moreover, the parasite load remaining in experiment [9] was 86.4% (inactive) and 40.3% (inactive). The viability in [9] is 65.9% and 90.1%. In addition, the red/green cell ratio (normalised) in [10] was 1.08 (inactive). Moreover, the normalised cell number in [10] (setting [12]) stood at 0.78; in experiment [10] (setting [13]) it was 0.84. Besides, the results for the fold change in experiment [11] (setting [14]) and in experiment [11] (setting [15]) were 0.867 (inactive) and 2.88, respectively. The figures for the cell count in experiment [11] (setting [16]) and in experiment [11] (setting [17]) were 10400 and 12000, respectively.
